92 molecules from PubChem BioAssay AID1527 (The Scripps Research Institute Molecular Screening Center, 2009) can be followed below.

In all, about 290,000 compounds went through this assay and about 2,600 (0.9%) were called active. The sample holds actives, similar compounds and a random draw of the others, so the mix is not that of the screen. A number with no mark means an inactive call.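 The calls were made as follows: active = inhibition above the mean of all tested compounds plus 3 SD, cutoff set per screening run (cut at about 7.5% in these data); inactive = the rest.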

The test system of the assay is VIM-2 metallo-beta-lactamase (Pseudomonas aeruginosa). The experiment in a line: inhibition of VIM-2 nitrocefin hydrolysis – biochemical, epi-absorbance readout, Pseudomonas aeruginosa enzyme, primary screen (AID 1527).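 Also: red hydrolysis product quenches plate fluorescence so inhibitors raise well fluorescence; 0% = enzyme with DMSO and 100% = DMSO without enzyme.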 Conditions: purified VIM-2, nitrocefin hydrolysis, epi-absorbance fluorescence; at 5.6 µM; stronger effect = higher value.
As a reminder, the inhibition is the drop in the measured response relative to a control, in per cent. Take `Cc1ccc(NC(=O)C2CC2c2ccccc2)cc1` (configuration not stated): the inhibition is -1.58%. Next, `FC(F)(F)c1nnc2c3ccccc3c(Cl)nn12`: 4.08%. The same measure for `Cn1c2ccccc2c(=O)c2c(O)cccc21`: 16.8% (active); for `COc1ccc(N(CC(=O)Nc2cccc3ccccc23)S(C)(=O)=O)c(OC)c1`: -2.25%. In the case of `CCCN(CCC)CCNC(=O)c1cc2c(C)nc3ccccc3c2o1`, the inhibition was 10.2% (active). The same measure for `Cc1cc2occ(CC(=O)NNC(=O)c3ccccc3F)c2cc1C`: -1.98%.

As to `C=CCn1c(SCc2ccc(C(=O)NCCO)cc2)nc2ccccc2c1=O`, the inhibition is 9.03% (active). Next, `O=C(Nc1ccc(S(=O)(=O)N2CCCCC2)cc1)c1cnccn1`: -1.24%; `CCOC(=O)N1CCN(C(=O)C2CCN(c3ncnc4c3sc3cccc(F)c34)CC2)CC1`: 17.8% (active); `COCCCNC(=S)N(CCN(C)C)Cc1cc2cc3c(cc2[nH]c1=O)OCCO3`: 1.43%. Take `Cc1cc(OCC(=O)NC2CCN(C)CC2)ccc1[N+](=O)[O-]`: the inhibition was 9.4% (active).

As to `COc1cc(/C=C2/SC(=S)N(Cc3ccccc3)C2=O)cc(OC)c1O`, the inhibition was 7.8% (active). As for `CCOCCCNc1c(CC)c(C)c(C#N)c2nc3ccccc3n12`, the inhibition is 12.7% (active). The same measure for `CCn1ccnc1CNC(=O)CC1C(=O)NCCN1Cc1ccc(F)cc1Cl` (configuration not stated): -4.36%; for `CC1=NN(c2ccc(Cl)c(C(=O)O)c2)C(=O)/C1=C/c1ccc(-c2ccccc2[N+](=O)[O-])o1`: -1.65%; for `CCOc1c(OC)cccc1C(=O)NCC1(c2ccccc2)CCCC1`: -2.24%. The same measure for `O=c1c2ccccc2oc2nc3n(c(=O)c12)CCCS3`: 8.39% (active); for `CCCc1cc(=O)oc2c(C)c(OCC(=O)N3CCC(C(=O)O)CC3)ccc12`: -1.65%; for `CCOC(=O)CSc1nc2ccc(C)cc2[nH]1`: 0.26%. Next, `Cc1cccnc1CC(C)NC(=O)c1cc(COc2cncc(Cl)c2)on1` (configuration not stated): -1.87%; `O=C1/C(=C/c2cccs2)CCC1C1CCCC1` (configuration not stated): -3.15%; `CN1CCN(c2ccc(NC(=O)c3ccccc3)cc2)CC1`: 5.59%. In the case of `Cc1ccc2nc3n(c(=O)c2c1)CCC3`, the inhibition was -2.8%.

On to `O=C(COc1cc2oc(=O)c3c(c2cc1Cl)CCC3)NCCCN1CCOCC1`, for which the inhibition is 27.2% (active). The same measure for `CCCc1ccc(OCCNC(=O)c2ccccc2Br)cc1`: -1.47%; for `CCc1cc(C(=O)c2ccc(OC)cc2)c(NC(=O)CN2CCN(C)CC2)s1`: 7.76% (active).

Take `CN(C)c1cc(-c2ccc(F)cc2)oc(=O)c1Cl`: the inhibition was -0.81%. Next, `Cc1ccc2c(=O)cc(C(=O)NCCc3ccc(S(N)(=O)=O)cc3)oc2c1C`: 5.69%. The same measure for `O=C(Nc1ccc(S(=O)(=O)N2CCCCCC2)cc1)c1c(F)cccc1F`: -0.68%; for `Cc1cc(Nc2ccc(N3CCOCC3)cc2)c2cccc(C)c2n1`: 2.18%. Next, `COC(=O)c1ccccc1N=Nc1c(C)[nH][nH]c1=O`: 8.28% (active); `COc1ccc(CNc2ccc3c(c2)CCC3)cc1OC`: -1.76%. Regarding `CCCc1[nH]nc2c1C(c1c(C)nn(-c3ccccc3)c1Cl)C(C#N)=C(N)O2` (configuration not stated), the inhibition was -2.17%. The same measure for `Cc1cc(C)c2nc(SCCC#N)nc(C)c2c1`: 0.46%; for `O=[N+]([O-])c1ccccc1/C=C/CN1CCCC(CO)C1` (configuration not stated): -0.68%; for `COc1ccc(OCC(=O)NCCS(=O)(=O)N2CCN(c3ccc(F)cc3)CC2)cc1`: -1.58%. With `c1ccc(-c2cc(-c3nnc4sc(-c5ccccn5)nn34)[nH]n2)cc1`, the inhibition was 6.5%.

Regarding `CN(C)C(=O)c1coc2nc3ccccc3nc12`, the inhibition is -2.21%.

Turning to `CCCCc1cc(=O)oc2c(C)c(OCC(=O)N3CCC(C(N)=O)CC3)ccc12`, the inhibition is -1.28%. The same measure for `Cc1cccc(CS(=O)(=O)c2ncc(Cl)c(C(=O)Nc3ccc(F)cc3)n2)c1`: -3.25%. The same measure for `O=C(NCCN1CCN(Cc2ccccc2)CC1)c1cc2c(=O)[nH]c3ccccc3c2s1`: 7.06%.

`CC(C)n1c(=O)[nH]c2cc(C(=O)Nc3ccccc3)ccc21`: the inhibition was -0.68%. Turning to `Cc1cc(NC(=O)/C=C/C(=O)N(c2ccccc2C)C(C(=O)NC2CCCC2)c2ccc(F)cc2)no1` (configuration not stated), the inhibition is 1.56%. Next, `O=C(CNC(=O)OCc1ccccc1)Oc1cc2oc(=O)cc(-c3ccccc3)c2cc1Cl`: 2.38%; `Cn1c(C(=O)NCCN2CCc3ccccc3C2)cc2c(=O)[nH]c3ccccc3c21`: 6.06%; `CNC(=O)c1ccsc1NC(=O)c1ccc(S(=O)(=O)N2CCc3ccccc32)cc1`: -1.27%.

Take `CCc1ccc(/C=C2\SC(N3CCOCC3)=NC2=O)cc1`: the inhibition was -0.98%. With `O=C(NCC1CCCO1)c1ccccc1-c1nc(-c2ccccc2Cl)no1` (configuration not stated), the inhibition was -2.71%. Next, `Nc1nnc2c(C(F)(F)F)nc3ccccc3n12`: 14.8% (active). Consider `CCCNC(=O)CCc1c(C)nc2c(c(C)nn2-c2ccccc2)c1C`, for which the inhibition was -3.85%. Next, `CN(C(=O)c1cccc([N+](=O)[O-])c1)c1ccccc1C(=O)NCc1ccccc1`: -1.36%; `CCOC(=O)N1CCN(Cc2nnc(-c3ccccc3Cl)o2)CC1`: -1.67%; `COc1ccc(Cl)cc1C(=O)NNC(=O)c1nc2nc(C)cc(C)n2n1`: 10.3% (active). Next, `CN(Cc1ccccn1)Cc1nc(-c2ccc(Cl)cc2)no1`: -2.91%; `Cc1cc(=O)oc(C)c1C(=O)NCCN(C)Cc1ccccc1`: -1.11%. The same measure for `COc1ccc(CCNC(=O)CCn2c(=O)c3ccccc3n(CC(=O)NCC3CCCO3)c2=O)cc1OC` (configuration not stated): -1.51%; for `COc1ccccc1C(=O)Nc1ccnn1C1CCN(C(=O)C(C)(C)C)CC1`: -0.24%; for `COc1ccc(CCn2c(=N)c(C(=O)NCC3CCCO3)cc3c(=O)n4cccc(C)c4nc32)cc1OC` (configuration not stated): 16.1% (active).

Turning to `COc1ccc(OC)c(-n2c(-c3ccn[nH]3)n[nH]c2=S)c1`, the inhibition was -0.56%.

Consider `O=S(=O)(NC1CCCCC1N1CCCCC1)c1ccc(Cl)cc1` (configuration not stated), for which the inhibition is -1.53%. Take `CCC1CCCCN1CCCNC(=O)Cn1nc(-c2ccccc2)ccc1=O` (configuration not stated): the inhibition is -1.79%. Next, `CN(C)c1ccc(CNC2C3CC4CC(C3)CC2C4)cc1` (configuration not stated): -1.88%; `CN(C)CCCN(C(=O)c1ccc(S(=O)(=O)N2CCCc3ccccc32)cc1)c1nc2ccc(F)cc2s1`: -1.07%. Next, `Cc1c(C)c2ccc(OCC(=O)N3CCN(c4cccc(Cl)c4)CC3)cc2oc1=O`: -1.38%; `Cc1cnc(C(=O)OCc2c(C)cc(C(C)(C)C)cc2C)cn1`: 0.21%; `NC(=O)COc1ccc2c3c(c(=O)oc2c1)CCCCC3`: 7.97% (active). Regarding `Cc1cc(=O)oc2c(C)c(OCC(=O)NCCN3CCOCC3)ccc12`, the inhibition is 5.03%. The same measure for `O=C(O)CS/C(=C\c1ccc(F)cc1)c1nc2ccccc2s1`: 2.23%. As for `Cc1ccc(N(CC(=O)NCC2CCCO2)C(=O)CNS(=O)(=O)c2ccc(Cl)cc2)cc1` (configuration not stated), the inhibition is -3.97%. Next, `C[C@H](NC(=O)[C@@H]1Cc2ccccc2CN1C(=O)OC(C)(C)C)C(=O)NC1CCCC1`: -2.43%; `CC(Nc1nc(N2CCOCC2)nc2ccccc12)c1ccccc1` (configuration not stated): -1.07%; `O=C(NNC(=S)NCCCN1CCOCC1)c1ccncc1`: 6.22%. Turning to `CC(=O)c1ccc(Cc2ncc(C(F)(F)F)cc2Cl)s1`, the inhibition was -0.62%. The same measure for `CCOC(=O)C1=C(O)/C(=C/c2ccc(OCC(=O)Nc3ccc(C)cc3)cc2)N=C1C`: -1.99%; for `Cc1cc(=O)oc2cc(OCCC[n+]3ccccc3)ccc12`: 8.33% (active); for `O=C(CCC1CCCN(C(=O)c2ccc(F)c(F)c2)C1)N1CCN(c2ccccn2)CC1` (configuration not stated): -0.15%. As for `O=C1C2C3C=CC(C4CC34)C2C(=O)N1/N=C/c1ccc(-c2ccccc2[N+](=O)[O-])o1` (configuration not stated), the inhibition is -0.54%.

With `O=C(CN1CCN(S(=O)(=O)c2cc(Cl)ccc2Cl)CC1)c1ccc(O)c(O)c1`, the inhibition is 2.29%. The same measure for `COc1cccc(NC(=O)C2CCCN(c3ncnc4c3nc3n4CCCCC3)C2)c1` (configuration not stated): -0.06%; for `COc1ccc(C(=O)Nc2ccc(C3(C#N)CCCC3)cc2)cc1OC`: -1.46%; for `Cc1cc(=O)oc2ccc(OCC(=O)O)cc12`: -3.22%.

Turning to `Cn1c(-c2sc3cc(C(F)(F)F)cnc3c2-c2ccccc2)n[nH]c1=S`, the inhibition was -7.11%. The same measure for `Cn1cnnc1SCc1nnc(-c2ccccc2Br)o1`: -0.36%.

With `CCC1CCCCN1CCCNC(=O)c1cc2c(Cl)nc3ccccc3c2s1` (configuration not stated), the inhibition was 19.5% (active). The same measure for `CCC(CC)c1nnc(NS(=O)(=O)Cc2ccccc2)s1`: -1.98%; for `CCOc1ccccc1-c1nc(CN2CCC(C(=O)N3CCOCC3)CC2)c(C)o1`: -1.39%; for `Cc1ccccc1NC(=O)C1CCCN(C(=O)NCc2ccccc2)C1` (configuration not stated): -2.35%. The same measure for `CCOC(=O)N1CCN(C(=O)C2CCN(S(=O)(=O)c3cc(Cl)ccc3OCC)CC2)CC1`: -1.98%; for `COc1ccc(/C=C2\SC(=S)N(CCC(=O)Nc3ccccn3)C2=O)cc1OC`: -0.57%. For the molecule `COc1ccc(OC)c(S(=O)(=O)n2c([N+](=O)[O-])cnc2C)c1`, the inhibition was -2.01%.

Turning to `CCCC1=Nc2cc(C(=O)NCCN3CCCC3)ccc2Sc2ccccc21`, the inhibition is -3.66%. Regarding `CCCCn1c(SCC(=O)N2CCOCC2)nc2c1c(=O)n(C)c(=O)n2C`, the inhibition was 1.45%.
